The text below walks through data of PubChem BioAssay (NCATS).

Inconclusive results are not listed. The source made the active and inactive calls. Calls come from the whole dose curve; as a rule, active = well fitted cell-killing curve with a large enough effect; inconclusive = small, poorly fitted or top-dose-only effect; inactive = flat fitted curve, though single readings scatter.
Potency is the fitted concentration of half-maximal effect.

A short description of the assay: Cell Viability - SH-SY5Y (AID 544).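 For viability change, negative = cytotoxic: 0% = DMSO alone and -100% = 100 µM tamoxifen.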 Note: nearly all actives have a fitted effect of over 55% in size. To be noted: SH-SY5Y neuroblastoma cell viability; series mostly up to 92.2 µM; viability change, negative = cytotoxic: at the top concentration. From the text:
NIH Chemical Genomics Center [NCGC]
NIH Molecular Libraries Screening Centers Network [MLSCN]
National Institutes of Environmental Health Sciences [NIEHS]
National Toxicology Program [NTP]
We have developed a 1536-well cell-based assay for quantitative high throughput screening (qHTS) against a number of cell lines to determine in vitro cytotoxicity of small molecules. This particular assay uses the SH-SY5Y cell line which is derived from human neuroblastoma.
NCGC Assay Protocol Summary:
The CellTiter-Glo luminescent cell viability assay (Promega) is a homogeneous method to measure the number of viable cells in culture. The end point readout of this assay is based on quantitation of intracellular ATP, an indicator of metabolic activity, using the luciferase reaction. Luciferase catalyzes the oxidation of beetle Luciferin to oxyluciferin and light in the presence of ATP. The luminescent signal is proportional to amount of ATP present.
Using the CellTiter-Glo luminescent cell viability assay, the amount of cellular ATP was measured in the SH-SY5Y cell line with complete culture medium following compound treatment for 40 hours. The assay was performed in opaque white Kalypsys 1536-well plates. In the screen, tamoxifen and doxorubicin were used as positive controls. Library compounds were measured for their ability to cause acute toxicity in the cell line, as reflected by a decrease in intracellular ATP levels, in a concentration-dependent manner. […] AC50 values were determined from concentration-response data modeled with the standard Hill equation.
qHTS protocol for CellTiter Glo SH-SY5Y cellular assay
[Step] [Parameter] [Value] [Description]
1. Reagent; 5 uL; 1500 SH-SY5Y cells/well
2. Time; 5 hr; 37 °C incubation
4. Controls; 23 nL; Tamoxifen 0.34 uM to 100 uM & Doxorubicin 0.02 nM to 100 uM
5. Time; 40 hr; 37 °C incubation
6. Reagent; 5 uL; CellTiter Glo reagent
7. Time; 20 min; Room Temperature
8. Detection; Luminescence; Viewlux plate reader
Keywords: cell viability, cytotoxicity, SH-SY5Y cell line, luminescence, NTPHTS, NTPHTS_NCGC, NIEHS, EPA, DSSTox, MLSMR, MLSCN, NIH Roadmap, qHTS, NCGC
Turning to `NC(=Nc1ccccc1)Nc1ccccc1`, the “viability change, negative = cytotoxic” value is -1.2% (inactive).

Consider `O=c1[nH]c(=O)n([C@H]2C[C@H](O)[C@@H](CO)O2)cc1Br`, for which the “viability change, negative = cytotoxic” value was -2.6% (inactive).

Consider `CCCCNC(=O)NS(=O)(=O)c1ccc(C)cc1`, for which the “viability change, negative = cytotoxic” value is -4.37% (inactive).

As for `NC(=O)N1c2ccccc2C=Cc2ccccc21`, the “viability change, negative = cytotoxic” value was -13.6% (inactive).

As to `COc1ccc(CN(CCN(C)C)c2ccccn2)cc1`, the “viability change, negative = cytotoxic” value is -12.3% (inactive).

Regarding `Nc1ncn([C@@H]2O[C@H](CO)[C@@H](O)[C@H]2O)c(=O)n1`, the Potency was 6.31 µM (active).

As to `COc1cc(Cc2cnc(N)nc2N)cc(OC)c1OC`, the “viability change, negative = cytotoxic” value was 2.69% (inactive).

For the compound `CCCCOCCOCCOCc1cc2c(cc1CCC)OCO2`, the “viability change, negative = cytotoxic” value is -29.1% (inactive).

Regarding `COC(=O)[C@H]1[C@H]2C[C@@H]3c4[nH]c5cc(OC)ccc5c4CCN3C[C@H]2C[C@@H](OC(=O)c2cc(OC)c(OC)c(OC)c2)[C@@H]1OC`, the Potency is 31.6 µM (active).

On to `CN=C(NC#N)NCCSCc1nc[nH]c1C`, for which the “viability change, negative = cytotoxic” value is 1.66% (inactive).
